Data as given in PubChem BioAssay AID440 (NMMLSC, 2006).
Hit rate of the full screen: of about 24,000 compounds, about 180 (0.75%) were called active. Many of the other results were omitted from the sample, so actives are more common in it than they were. A number with no mark means an inactive call. No stated cut-off is given here; in the data, active means inhibition above about 30%; inconclusive means no clear call, values can overlap the other calls; inactive means below that.

target: fMet-Leu-Phe receptor (Homo sapiens) (UniProt P21462); experiment: small molecules displacing FPR fluorescent ligand – cell-based, FPRL1 counter-screen, flow cytometry, primary screen (AID 440); conditions: FPR-expressing cells, fluorescent ligand binding, hits give high values, concentration not given here;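 further: 0% = buffer wells and 100% = receptor blocker peptide wells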
Sequence (P21462 whole entry, looked up): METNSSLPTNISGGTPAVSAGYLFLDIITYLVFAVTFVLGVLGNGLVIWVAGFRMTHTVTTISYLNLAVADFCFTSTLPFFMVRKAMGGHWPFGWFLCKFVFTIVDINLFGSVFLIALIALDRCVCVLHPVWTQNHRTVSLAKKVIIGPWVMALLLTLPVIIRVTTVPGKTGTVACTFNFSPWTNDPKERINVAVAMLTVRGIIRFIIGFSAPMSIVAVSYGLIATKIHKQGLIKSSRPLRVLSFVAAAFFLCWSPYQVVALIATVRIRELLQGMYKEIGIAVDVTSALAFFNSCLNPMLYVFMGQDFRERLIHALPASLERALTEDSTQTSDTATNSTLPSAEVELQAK

| Compound | inhibition |
| --- | --- |
| CCC(C)(NC(=O)c1ccccn1)C(=O)NC1CCCCC1 (stereo not given) | 6.6% |
| CCOC(=O)c1sc(=S)n(-c2cccc(OC)c2)c1N | 11% |
| O=C(Cn1nnc(-c2ccc(CN3CCOCC3)cc2)n1)NC1CCCCC1 | 5.2% |
| COc1ccc(Cn2nnc3c(=O)[nH]c(C4CCN(C(=O)c5ccccc5Cl)CC4)nc32)cc1 | -0.8% |
| Cc1nn(C)c(C)c1S(=O)(=O)N1CCc2ccccc21 | 8.9% |
| CCOC(=O)c1[nH]c2c(c1C)C(=O)CC(c1ccc(N(C)C)cc1)C2 (stereo not given) | 9% |
| COCCOC(=O)C1=C(C)NC(=O)CC1c1cc2c(cc1Br)OCO2 (stereo not given) | -1.8% |
| CCOc1ccc(NC(=O)CCS(=O)(=O)c2cccc3nsnc23)cc1 | 7.6% |
| S=C1SCN(CCN2CCOCC2)CN1Cc1ccccc1 | -1.1% |
| Cc1cc(C)nc(-n2nc(C)cc2NC(=O)c2ccc(Br)o2)n1 | -6.1% |
| CN(C)S(=O)(=O)c1ccc(Oc2ccc(S(=O)(=O)N(C)C)cc2)cc1 | -1.8% |
| CCOC(=O)N1CCN(C(=O)CSc2nnc(-c3c[nH]c4ccccc34)n2CCOC)CC1 | 8.4% |
| Cc1nc(C)c(C(=O)Nc2ccc(C)c(F)c2)o1 | -4.6% |
| COc1ccc(CCNC(=O)C2CCN(c3nn4c(=O)cc(C)nc4s3)CC2)cc1OC | -2.7% |
| CCCCOc1ccc(C(=O)NCc2ccco2)cc1 | 0.1% |
| Nc1nonc1-c1noc(-c2ccc(Br)o2)n1 | -6.7% |
| COC(=O)c1cc(S(=O)(=O)NC2CCN(Cc3ccccc3)CC2)cn1C | -4.4% |
| Cn1c(C(=O)N2CCC(C(N)=O)CC2)cc2c(=O)n(C)c3ccccc3c21 | -1% |
| CCCOc1ccc(/C(O)=C2/C(=O)C(=O)N(CCN(C)C)C2c2ccc(OC)c(OC)c2)cc1 (stereo not given) | -5% |
| COc1ccc2c(CC(=O)Nc3nnc(C4CC4)s3)coc2c1 | -3.4% |

| Compound | inhibition |
| --- | --- |
| CCOC(=O)c1oc2c(CN3CCN(C)CC3)c(O)ccc2c(=O)c1-c1ccc(Br)cc1 | -5.9% |
| N#CCCN1CCN(S(=O)(=O)c2ccc(S(=O)(=O)N3CCCC3)cc2)CC1 | -3.3% |
| CCn1ncc(Br)c1C(=O)Nc1cc(C)ccc1F | 0.8% |
| CCCC(=O)Nc1nnc(CC(=O)OCC)s1 | 9.1% |
| COCCCN1C(=O)C(=O)/C(=C(/O)c2ccc3c(c2)CC(C)O3)C1c1cccnc1 (stereo not given) | 33.5% (active) |
| CCOc1ccc(CC(=O)Nc2ccc(S(=O)(=O)Nc3cc(C)on3)cc2)cc1OCC | -0.6% |
| O=C(Nc1nccs1)C1CCCN1S(=O)(=O)c1cccc2cccnc12 (stereo not given) | -4.6% |
| O=C(c1ccccc1)c1cccn1CC(=O)N1CCN(c2ccc(F)cc2)CC1 | 0.2% |
| Cc1onc(-c2ccccc2Cl)c1C(=O)NCCn1ccc2ccccc21 | 5.6% |
| CCN(CC)S(=O)(=O)N1CCC(C(=O)NC(C)CCc2ccccc2)CC1 (stereo not given) | -9.4% |
| CCOC(=O)Cn1c(CN(Cc2ccccc2)Cc2ccccc2)nc2c1c(=O)[nH]c(=O)n2C | -0.1% |
| O=C(C1=C(O)C(=O)N(Cc2ccccc2)C1c1cccnc1)c1ccco1 (stereo not given) | 36% (active) |
| C/C(CC(O)(/C=N/O)c1ccccc1)=N\O (stereo not given) | 7.2% |
| COc1cc(C2C(C(=O)c3ccc(C)o3)=C(O)C(=O)N2Cc2cccnc2)ccc1O (stereo not given) | 40.6% (active) |
| O=C(CCN1C(=O)c2ccccc2C1=O)NCCN1CCOCC1 | -4.5% |
| CSc1sc(C)cc1C1C(C#N)=C(N)N(c2cccnc2)C2=C1C(=O)CCC2 (stereo not given) | 4.3% |
| CCCOC(=O)Nc1sc2c(c1C(=O)OCC)CCC2 | -12.7% |
| O=C(Cn1nc(Cc2cccnc2)c2ccccc2c1=O)NCC1CCCO1 (stereo not given) | 0.4% |
| CCC1Oc2ccc(Cl)cc2N(CC(=O)O)C1=O (stereo not given) | 4.3% |
| O=C(c1cccnc1NCc1ccccc1)N1CCOCC1 | -10.6% |

| Compound | inhibition |
| --- | --- |
| COc1cc(C2C(C(=O)c3ccc(C)o3)=C(O)C(=O)N2CCc2ccccc2)ccc1O (stereo not given) | 69.9% (active) |
| CCOc1cc2c(cc1OCC)C(C(=O)O)C(c1ccc(OC)c(O)c1)N(C)C2=O (stereo not given) | 12.3% |
| CCOC(=O)c1nnn(-c2nc(OC)nc(N(C)C)n2)c1-c1ccccc1 | -0.2% |
| COc1ccccc1CNC(=O)CCn1c(=O)sc2ccccc21 | 1.8% |
| CCC(C)(C(=O)NC1CCCC1)N(C(=O)CNC(C)=O)c1ccc(C)cc1 (stereo not given) | 5.8% |
| O=C(CN1C(=O)C2C3C=CC(C3)C2C1=O)NCC1COc2ccccc2O1 (stereo not given) | -0.7% |
| O=C(CN1C(=O)COc2ccccc21)Nc1ccc(F)cc1 | 4.3% |
| COc1ccc(/C(O)=C2/C(=O)C(=O)N(CC3CCCO3)C2c2ccc(OC)c(OC)c2)cc1 (stereo not given) | 0.3% |
| O=C(O)C1CCCCC1C(=O)Nc1ccc(Cl)cc1 (stereo not given) | -10.1% |
| O=C(Nc1ccccc1C(=O)N1CCOCC1)C1CCC(=O)N1C1CCCC1 (stereo not given) | -0.6% |
| O=C(CS(=O)(=O)c1cn(Cc2ccc(Cl)cc2)c2ccccc12)N1CCOCC1 | 15% |
| O=C(Nc1ccn(Cc2ccc(F)cc2)n1)c1ccncc1 | -7.7% |
| COC(=O)c1ccc(CSc2ccccc2C)o1 | 0.5% |
| COc1ccc(/C(O)=C2\C(=O)C(=O)N(Cc3ccco3)C2c2ccc(OC)cc2OC)cc1 (stereo not given) | 38% (active) |
| COc1ccc(NC(=O)c2c(SC)nsc2SC)cc1 | 2.1% |
| Cc1cccc(-n2nc3c(c2NC(=O)c2ccc(Br)o2)CSC3)c1C | 6.4% |
| CN1CCCC(OC(=O)COc2ccc(Br)cc2)C1 (stereo not given) | -3% |
| CC1(C)C(=O)Nc2ccccc2N1C(=O)COC(=O)Cn1cnc2ccccc2c1=O | -1.5% |
| CCOc1ccc(CCNC(=O)C2CCN(c3ccc(N4CCOCC4)nn3)CC2)cc1OCC | -8.8% |
| COc1ccc(-c2ccc(Nc3ccc(S(=O)(=O)N4CCCC4)cc3)nn2)cc1OC | -6.4% |
